Test results taken from PubChem BioAssay (Tox21).
Several values for one entry are separate records, joined by “and”; a condition that tells them apart may be missing. Equal values may be shown once. Records with an inconclusive call do not appear. A call without a number means that no potency is given here. Activity calls are given as the source filed them. Calls follow the shape of the dose curve; as a rule, active = well fitted inhibition curve with a large enough effect in the repeat runs; inconclusive = weak or mixed curves; inactive = no such curve, though single readings can be large or run the other way.

biological target: Cytochrome P450 3A4 (Homo sapiens) (UniProt P08684); assay: Cytochrome P450 Family 3 Subfamily A Member 4 (CYP3A4) small molecule antagonists: luciferase reporter qHTS assay (AID 1671201); conditions: P450-Glo CYP3A4 enzyme, luciferin luminescence, 1 h; series mostly up to 115 µM; also: nearly all actives have a fitted effect of over 50% in size
Sequence (P08684 whole entry, looked up): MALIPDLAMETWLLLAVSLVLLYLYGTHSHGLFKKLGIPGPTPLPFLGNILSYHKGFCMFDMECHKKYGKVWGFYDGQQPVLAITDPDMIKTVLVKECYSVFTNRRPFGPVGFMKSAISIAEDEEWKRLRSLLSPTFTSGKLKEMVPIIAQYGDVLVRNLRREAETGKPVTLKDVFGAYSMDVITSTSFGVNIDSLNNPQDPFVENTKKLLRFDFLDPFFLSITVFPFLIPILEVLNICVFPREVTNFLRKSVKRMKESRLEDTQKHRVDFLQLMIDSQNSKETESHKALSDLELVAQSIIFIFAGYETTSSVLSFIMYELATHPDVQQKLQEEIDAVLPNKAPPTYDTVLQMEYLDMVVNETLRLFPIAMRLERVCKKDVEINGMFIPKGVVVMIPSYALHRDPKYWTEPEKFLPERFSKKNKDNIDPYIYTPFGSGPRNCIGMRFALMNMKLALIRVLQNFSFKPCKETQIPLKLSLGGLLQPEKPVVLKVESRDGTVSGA
How it was run: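 CYP3A4 activity was followed with a P450-Glo proluciferin substrate. Test compounds in DMSO were preincubated 10 min; NADPH regeneration then ran 1 h, and light output was read 20 min after detection reagent.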
Potency is read from the fitted curve at half-maximal effect.

Row | SMILES | Potency
1 | CCCCCCCCCCN | inactive
2 | COc1ccc(N)c(C)c1 | 31.6 µM (active)
3 | CC(CCO)CC(C)(C)C (centres undefined) | inactive
4 | CCCCCCCO | inactive
5 | C[Si]1(C)O[Si](C)(C)O[Si](C)(C)O[Si](C)(C)O1 | inactive
6 | CC(O)CC(C)(C)O (centres undefined) | inactive
7 | CC(C)OC(=O)COc1ccc(Cl)cc1Cl | inactive
8 | CCCCCC(=O)O | inactive
9 | CN(C)c1ccc(Cc2ccc(N(C)C)cc2)cc1 | 35.7 µM (active) and 15.9 µM (active)
10 | c1ccc(Oc2ccccc2)cc1 | inactive
11 | CCCCCCCCCCCC(=O)OC | inactive
12 | CC(C)(C)c1cc(Cc2cc(C(C)(C)C)c(O)c(C(C)(C)C)c2)cc(C(C)(C)C)c1O | inactive
13 | CC1(C)OC[C@@H]2O[C@@]3(C(=O)O)OC(C)(C)O[C@H]3[C@@H]2O1 | inactive
14 | O=[N+]([O-])c1ccc2nc[nH]c2c1 | inactive
15 | CC(=O)OC1CC(C)OC(C)O1 (centres undefined) | inactive
16 | CC(C)c1cccc(C(C)C)c1 | inactive
17 | CNC(=O)Oc1ccc2c(c1)[C@]1(C)CCN(C)[C@@H]1N2C | inactive

Row | SMILES | Potency
18 | CN/C(=C\[N+](=O)[O-])NCCSCc1csc(CN(C)C)n1 | inactive
19 | OCc1ccccc1 | inactive
20 | CCNc1ccccc1 | inactive
21 | N[C@H](Cc1c[nH]c2ccccc12)C(=O)O | inactive
22 | O=C(O)c1ccc(C(=O)O)c(C(=O)O)c1 | inactive
23 | CCO[Si](CCC#N)(OCC)OCC | inactive
24 | O=S(=O)(O)c1ccc(N=Nc2c(O)ccc3cc(S(=O)(=O)O)ccc23)cc1 | inactive
25 | O=C1C(c2[nH]c3ccccc3c2O)=Nc2ccccc21 | inactive
26 | C=CCc1ccc(OC)c(OC)c1 | inactive
27 | CC1(C)NC(=O)NC1=O | inactive
28 | CN(C)CCOC(=O)COc1ccc(Cl)cc1 | inactive
29 | CC(C)CC(C)O (centres undefined) | inactive
30 | c1ccc2c(c1)Cc1ccccc1-2 | inactive
31 | O=C(O)CCCCCCCCC(=O)O | inactive
32 | CSc1ccc(Cl)cc1 | inactive
33 | CC(C)CC(=O)CC(C)CC(C)C (centres undefined) | inactive
34 | C=CCCCCCCCCC(=O)O | inactive
